Test [1] is described as follows: NCI Yeast Anticancer Drug Screen. Data for the rad50 strain (AID 155).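 Also: 0% = growth of vehicle-only cultures of the same strain.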 As to conditions: S. cerevisiae rad50 strain growth inhibition; at 50.0 µM; hits give high values. The method in brief:
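Yeast carrying a defined DNA repair defect were exposed to test compounds, and growth was compared with vehicle-treated controls to give percent inhibition.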

Test [2] in a line: NCI Yeast Anticancer Drug Screen. Data for the mec2-1 strain (AID 157). As to conditions: S. cerevisiae mec2-1 strain, at 50.0 µM, hits give high values. Put shortly: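 Compounds were applied to mec2-1 yeast cells. Their growth was then compared with that of vehicle-treated cultures to give growth inhibition.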
A short description of test [3]: NCI Yeast Anticancer Drug Screen. Data for the sgs1 mgt1 strain (AID 161).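 Also: 0% = growth of cultures given vehicle only.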 The following applies: S. cerevisiae sgs1 mgt1 strain, at 50.0 µM, hits give high values. Put shortly: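 Percent growth inhibition was derived by comparing compound-exposed mutant yeast with vehicle-exposed cultures. The strain carries alterations in DNA damage repair.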
Test [4] can be described thus: NCI Yeast Anticancer Drug Screen. Data for the cln2 rad14 strain (AID 165).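 Also: 0% = growth equal to vehicle treated cultures.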 As to conditions: S. cerevisiae cln2 rad14 strain, at 50.0 µM, hits give high values. The method in brief:
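Strain: cln2 rad14 yeast, altered in cell cycle control and DNA damage repair. Read-out: growth inhibition vs vehicle.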

A short description of test [5]: NCI Yeast Anticancer Drug Screen. Data for the bub3 strain (AID 167). The following applies: S. cerevisiae bub3 mutant strain, at 50.0 µM, hits give high values. The method in brief:
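Compounds were applied to a genetically altered yeast strain carrying a cell-cycle control defect. Growth inhibition was scored against vehicle-treated controls.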

Test [6] in a line: NCI Yeast Anticancer Drug Screen. Data for the mlh1 rad18 strain (AID 175). As to conditions: S. cerevisiae mlh1 rad18 strain growth inhibition; at 50.0 µM; hits give high values. The method in brief: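 A repair-deficient yeast strain is exposed to test compound, and growth is scored relative to vehicle-treated controls.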

Among the data in PubChem BioAssay (NCI) are growth inhibition values, retold here.

SMILES strings stand for the structures. Compounds without any hit were thinned out: in the full panel of roughly 79,000, 15% have a hit. Values without a mark were called inactive. Calls of active or inactive are those of the source. Rule as the data show it: active = growth inhibition above about 70%; inactive = the rest.

Take `CC1=C(C(=O)NC2CCCCC2)CC(C(=O)NC2CCCCC2)=C(C)N1`: the growth inhibition was -16.6% in test [1]; -25.6% in test [2]; -26.2% in test [3]; -21.1% in test [4]; -17.3% in test [5]; -61.9% in test [6].
As to `C/C(=C\C(C)(C)c1ccccc1)c1ccccc1`, the growth inhibition was -14.9% in test [1]; -31.6% in test [2]; -3.75% in test [3]; -8.35% in test [4]; 9.2% in test [5]; -25.1% in test [6].
Turning to `O=S1(=O)OCCOS(=O)(=O)C1F`, the growth inhibition in test [1] is -69%; in test [2], -4.65%; in test [3], -22.4%; in test [4] it was -23.2%; in test [5] it was -5.35%; in test [6], -16.1%.
In the case of `Clc1ccc(-n2cccc2)cc1`, the growth inhibition was -4.75% in test [1]; 0.25% in test [2]; 10.7% in test [3]; 5.8% in test [4]; -19.6% in test [5]; -6.3% in test [6].
On to `O=C(O)c1ccc2ccccc2c1C(=O)O`, for which the growth inhibition in test [1] was 6.4%; in test [2] it was -1.6%; in test [3], 0.25%; in test [4], -6.55%; in test [5] it was -2.2%; in test [6], -1.7%.
Turning to `CCC(C)OC(=O)/C=C/c1ccccc1` (stereo not given), the growth inhibition in test [1] was 1.35%; in test [2], 3.15%; in test [3], -1.8%; in test [4], -0.25%; in test [5], -10.2%; in test [6], -10.6%.
Turning to `COc1cc(C2C3=C(CCC3=O)Oc3cc4c(cc32)OCO4)cc(OC)c1OC` (stereo not given), the growth inhibition is 2.55% in test [1]; 17.1% in test [2]; -12.2% in test [3]; 2.05% in test [4]; -4.55% in test [5]; 1.8% in test [6].
Turning to `O=C(NNC1=NCCN1)c1ccco1`, the growth inhibition is -7.5% in test [1]; -21.1% in test [2]; -9.8% in test [3]; -32.4% in test [4]; -2.3% in test [5]; -2.25% in test [6].
As for `O=c1c2cc([N+](=O)[O-])ccc2c2ccc([N+](=O)[O-])cc2c(=O)n1-c1ccc2c(c1)Cc1ccccc1-2`, the growth inhibition in test [1] is 21.5%; in test [2], -21%; in test [3], -19.2%; in test [4], -21.4%; in test [5], -8.35%; in test [6], -5%.
For the compound `Nc1ncnc2c1c1c(=O)[nH]c(=O)[nH]c1n2C1OC(CO)C(O)C1O` (stereo not given), the growth inhibition was -1.95% in test [1]; 1.8% in test [2]; 7.35% in test [3]; 2.15% in test [4]; -7.55% in test [5]; -44.5% in test [6].
With `CCN1C(=O)Nc2ccc(Cl)cc2C1(O)c1ccccc1` (stereo not given), the growth inhibition in test [1] was 6.25%; in test [2], 12.6%; in test [3], 1.55%; in test [4], 10.8%; in test [5] it was -12.8%; in test [6], -6.35%.
Turning to `CCOC(=O)N1CCC2C(=C(C)C(C)C3=C2C(=O)c2ccccc2C3=O)C1` (stereo not given), the growth inhibition was -11.5% in test [1]; -3.5% in test [2]; -8.9% in test [3]; 16.9% in test [4]; 62.4% in test [5]; 7.1% in test [6].
Regarding `N#CC1(CCCI)CCCC1`, the growth inhibition in test [1] was 9.3%; in test [2] it was 7.05%; in test [3] it was 7.95%; in test [4] it was -7.45%; in test [5] it was -2.3%; in test [6], 6.1%.
Consider `COc1c(NC(=O)c2ccccc2Cl)cccc1[N+](=O)[O-]`, for which the growth inhibition in test [1] was -1%; in test [2], 1.3%; in test [3], 13.8%; in test [4], -6.75%; in test [5], 16.9%; in test [6] it was 20.2%.
Turning to `CC(=O)Oc1ccccc1OC(=S)N(C)C`, the growth inhibition in test [1] was 11.2%; in test [2], -7.35%; in test [3], -5.5%; in test [4], -39.2%; in test [5], 15.8%; in test [6] it was -26.8%.
`CCOC1NC(=O)c2ccccc21` (stereo not given): the growth inhibition in test [1] is 22.1%; in test [2] it was 6.15%; in test [3], 5.85%; in test [4], 22.2%; in test [5], 19.1%; in test [6], 12.8%.
As to `O=C1CC(=O)C(Br)=C1Br`, the growth inhibition in test [1] is 99.5% (active); in test [2], 99.5% (active); in test [3], 99.5% (active); in test [4], 99.3% (active); in test [5], 99.4% (active); in test [6] it was 99.5% (active).
As to `CCNc1nc(C)nc2c1cnn2-c1ccccc1`, the growth inhibition in test [1] was -16.1%; in test [2] it was -12.6%; in test [3], -6.75%; in test [4], -56.5%; in test [5] it was -4.8%; in test [6], -9.75%.
For `NC(CSS(=O)(=O)O)=NCCSS(=O)(=O)O`, the growth inhibition is -20.4% in test [1]; -12.4% in test [2]; -3.45% in test [3]; 7.45% in test [4]; -2.4% in test [5]; 3.95% in test [6].
For the compound `O=C1CCC2(c3ccc(Cl)cc3)SCCN12` (stereo not given), the growth inhibition is 5.8% in test [1]; -20.5% in test [2]; -6.85% in test [3]; 2.75% in test [4]; 31.8% in test [5]; -0.15% in test [6].
